High-throughput results deposited in PubChem BioAssay by National Center for Advancing Translational Sciences (NCATS).
Only some compounds are listed: those with a hit (about 3.9% of all), similar ones and a draw of the others.
HepG2 viability: HepG2 cytotoxicity, counter-screen for TGF-b inhibitors | Potency, µM (series often up to 46.1 µM), for the others: at the highest dose activity change, negative = cytotoxicity, hits mostly cytotoxic | AID 588856 | 410,000 tested, 0.76% active | HepG2 CAGA-GFP viability, ATP luminescence, 18 h
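CellTiter-Glo luminescence gave cytotoxicity after 18 hours at 37 degrees C. The cells were HepG2 CAGA-GFP in 1% FBS DMEM, stimulated with 500 pg/mL TGF-beta after compound addition. %Activity was normalised to no-cell wells (complete cell-killing) and DMSO (no toxicity), and curves were fitted and classified.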
ATXN2 expr inh: reduces ATXN2 reporter expression in HEK-293 cells; AID 1745845; HEK-293 ATXN2-luciferase reporter, luminescence, 24 h; Potency, µM (series often up to 57 µM), for the others: at the top dose activity change, negative = inhibition, most hits filed as inhibitors; 360,000 tested, 0.72% active; note: % is set by controls: 0 for no effect and ±100 for the full control effect; nearly all actives have a fitted effect of over 55% in size
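ATXN2-luciferase reporter cells (luciferase flanked by upstream and downstream ATXN2 gene portions) were treated 24 h at 37 °C with compounds at up to 57 uM. SteadyGlo luminescence gave expression; GF-AFC fluorescence gave viability.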
S2 tox: viability counter-screen for ATXN expression inhibitors | S2 cells (HEK-293 line with an ATXN2-luciferase reporter) viability, CellTiter-Fluor protease fluorescence, 24 h | Potency, µM (doses to about 56.7 µM), actives largely listed as cytotoxic | 400,000 tested, 0.49% active | AID 651635; note: nearly all actives have a fitted effect of over 40% in size
TGFb inhibitor: TGF-b pathway inhibition; Potency, µM (highest dose often 46.1 µM), for inactives: at the top dose activity, negative = inhibition, most hits filed as inhibitors; HepG2 CAGA-GFP TGF-b/SMAD3 reporter, GFP fluorescence, 18 h; TGF-beta stimulated, 500 pg/mL final; 410,000 tested, 1.2% active; AID 588855; note: % is set by controls: 0 for no effect and ±100 for the full control effect; nearly all actives have a fitted effect of over 65% in size
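HEPG2 CAGA-GFP cells (1000/well, DMEM with 1% FBS) were pre-incubated 2 h at 37 degrees C, given compound by pin tool, then stimulated with TGF-beta at 500 pg/mL final for 18 h before per-cell GFP fluorescence imaging.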
HT1080 IDH1KD tx: kills HT-1080 cells with IDH1 knockdown | HT-1080 IDH1 knockdown viability, ATP luminescence, 48 h | Potency, µM (doses to about 46.1 µM), without a hit: top-dose activity, negative = toxicity, actives largely listed as cytotoxic | 360,000 tested, 2% active | AID 686971;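 note: 0% = DMSO wells and -100% = cell-free medium wells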
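Knockdown cells (IDH1KD HT-1080) received compounds 2 h after plating at 750 cells/well and were kept 48 h at 37 °C in 5% FBS RPMI. A CellTiter-Glo luminescence read gave % activity for curve fitting.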
HT1080NT lethal: kills 2HG-producing HT-1080-NT fibrosarcoma cells; HT-1080-NT fibrosarcoma viability, CellTiter-Glo ATP luminescence, 48 h; Potency, µM (titrated, usually from 46.1 µM), for inactives: top-dose activity, negative = less viability, most hits filed as cytotoxic; 360,000 tested, 1.6% active; AID 686970;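 note: NT is the 2HG producing partner of a matched IDH1 knockdown line; 0% = DMSO-treated cells and -100% = media-only wells without cells; nearly all actives have a fitted effect of over 55% in size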
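Toxicity toward the 2HG-producing NT line was scored as %Activity, normalised to DMSO and no-cell wells, from CellTiter-Glo luminescence after 48 hours' treatment.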
* = called active by the depositor; i = inactive; ? = inconclusive; . = not tested or not shown; ! = not active in a repeat; [ ] = dose if it differs, or a comment. Calls come from the whole dose curve; as a rule, active = well fitted curve in the direction sought with a large enough effect; inconclusive = small, poorly fitted or top-dose-only effect, or another doubt; inactive = no such curve, though single readings can be large; an effect the other way counts as inactive or inconclusive. Potency is the fitted concentration of half-maximal effect.

SMILES	HepG2 viability	ATXN2 expr inh	S2 tox	TGFb inhibitor	HT1080 IDH1KD tx	HT1080NT lethal
CN(C)CC(C)(O)c1ccc2c(c1)CN(Cc1cccn1-c1cccnc1)CCO2 (configuration not stated)	.	.	i	.	.	.
O=C(N/N=C\c1c(O)ccc2ccccc12)c1ccc(O)cc1	-32%	?	?	0%	?	?
Cc1oc(-c2ccc(Cl)cc2)nc1CN1CCCC(C(=O)NCCc2ccccc2)C1 (configuration not stated)	-21%	-2%	?	7.1µM*	.	.
COc1c(Cl)cc(C(=O)NN)cc1Cl	26%	-21%	i	?	2.6µM*	2.1µM*
Cc1cc2c(c(-c3ccc(Cl)cc3)c1)OC(CNC(=O)Cc1c(C)noc1C)C2 (configuration not stated)	.	.	i	.	.	.
Cc1cc(C)cc(-n2c(SCC(=O)Nc3ccccc3)nc3c(oc4ccccc43)c2=O)c1	0%	3%	i	-16%	.	.
Oc1ccc(-c2n[nH]c(C(F)(F)F)c2-c2ccccc2)c(O)c1	-14%	-16%	i	?	10µM*	-20%
CN(C)S(=O)(=O)c1ccc2c(c1)N(CC(=O)N1CCN(c3cccc(Cl)c3)CC1)CCS2	-26%	-7%	i	21%	.	.
CCCCn1cnc2c(SCc3ccc(Br)cc3)nc(N)nc21	-23%	-18%	i	18%	16µM*	15µM*
O=[N+]([O-])c1ccc(/C=N/N/C(=N/c2ccccn2)c2ccccn2)cc1	-5%	6%	?	-2%	10µM*	?
COc1ccc(CNC(=O)c2cccc3c(-c4cnn(C)c4)coc23)cc1OC	-3%	?	i	8%	?	23µM*
C=CCCC(=O)Nc1nc(C)c(-c2csc(Nc3ccccc3OC)n2)s1	9%	-20%	?	-22%	16µM*	?
COc1ccc(C2CC(=O)c3c([nH]c(C(=O)OCc4ccccc4)c3C)C2)cc1 (configuration not stated)	-1%	-14%	i	0%	.	.
CN1CCN(C(c2ccccc2)c2ccc(Cl)cc2)CC1 (configuration not stated)	-35%	?	?	19%	?	?
COc1ccc(CCNc2nc(SCc3ccccc3Cl)nc3ccccc23)cc1OC	-15%	.	.	-2%	.	.
O=C(Nc1ccc(Cl)c(S(=O)(=O)N2CCOCC2)c1)c1ccc(OCC2CCCO2)cc1 (configuration not stated)	-62%	?	.	?	26µM*	18µM*
Cn1c(=O)c2cc(NC(=O)Nc3cccnc3)ccc2n1-c1ccc(C(C)(C)C)cc1	-5%	?	?	21%	?	21µM*
COc1ccccc1CCNC(=O)Cn1ccc2cc(S(=O)(=O)N3CCCCC3)ccc21	-14%	-12%	?	-26%	.	.
CCOCCC(=O)Nc1ccc2c(c1)c(=O)n(C)n2-c1ccccc1F	1%	10%	i	-7%	7%	17%
COc1ccc(N(C)S(=O)(=O)c2cccc3cccnc23)c(OC)c1	-2%	-13%	i	?	8.9µM*	11µM*
Cn1cnc([N+](=O)[O-])c1S(=O)(=O)c1ccc(Cl)cc1	18µM*	?	?	11µM*	6.5µM*	9.2µM*
COc1ccc(CC(N)c2csc(NC(=O)NCCc3ccccc3)n2)cc1 (configuration not stated)	-75%	?	?	?	?	?
Fc1ccc(Nc2ncnc3onc(-c4cccc(Cl)c4)c23)c(F)c1	0%	5%	i	-3%	.	.
CSc1ccc(S(=O)(=O)Nc2ccc3c(c2)NC(=O)CC3)cc1	-4%	-34%	i	?	16µM*	-28%
CCC1Oc2ccc(C)cc2N(CC(=O)N(Cc2ccc(C)o2)C2CC(C)(C)NC(C)(C)C2)C1=O (configuration not stated)	13µM*	?	?	?	?	16µM*
SMILES	HepG2 viability	ATXN2 expr inh	S2 tox	TGFb inhibitor	HT1080 IDH1KD tx	HT1080NT lethal
C[C@H]1NCc2cc(-c3ccc4c(=O)c(C(=O)O)cn(C5CC5)c4c3OC(F)F)ccc21	.	5%[25.6 µM]	i	.	.	.
Cc1ccc(-n2nnc(-c3nsc(NC(=O)c4ccc(C)c(C)c4)n3)c2C)cc1	-12%	-10%	i	-7%	.	.
Cc1ccc(S(=O)(=O)c2ncccc2[N+](=O)[O-])cc1	-12%	.	5µM*	2.5µM*	23µM*	9.2µM*
CCCCN(C=O)c1c(CC)nc2ccc(C(=O)NCCN(C)C)cn12	-17%	6%	i	21%	12%	12%
O=C(Cc1csc(Nc2nc(=S)[nH]c3ccccc23)n1)NCc1ccc(Cl)cc1	-2%	-31%	i	-7%	-18%	-2%
C/C(=N\NC(=O)c1cc(-c2cccc(OC(C)C)c2)nc2ccccc12)c1cccnc1	-29%	-20%	i	1%	?	-20%
COc1ccc(Nc2cc(C(=O)NCCCN(C)C3CCCCC3)c3ccccc3n2)c(OC)c1	-75%	-37%	32µM*	?	.	.
O=S(=O)(c1cccs1)N1CCN(c2nc(-c3cccs3)nc3ccccc23)CC1	.	.	.	.	2%	18%
Cc1ccc(-c2ccc(CN3C(CC(C)C)C(=O)N(Cc4cn(CCC5OCCO5)nn4)CCS3(=O)=O)cc2)cc1 (configuration not stated)	11µM*	25µM*	35µM*	22µM*	18µM*	18µM*
CCc1ccc(N2CCn3c2nc2c3c(=O)n(CCc3ccccc3)c(=O)n2C)cc1	-6%	.	.	-11%	.	.
CCCCOCCCNc1ncnc2c1[nH]c1ccccc12	-38%	?	i	?	18µM*	13µM*
COc1ccccc1NC(=O)c1c(-c2ccc(C)cc2)nnc2ccccc12	-2%	.	.	-4%	.	.
Cc1ccc(CSc2nc3ccc(NC(=O)COc4ccccc4)cc3s2)cc1	3%	2%	?	-1%	.	.
OC(CNCCc1ccc(Cl)cc1)COc1ccc2ccccc2c1 (configuration not stated)	-102%	-1%	i	?	?	?
CC(=O)C(=Nc1ccc(Cl)cc1Cl)NNc1cccc(Cl)c1	-47%	-25%	i	22µM*	?	-29%
CC1(C)C[C@H](O)[C@]2(CO)[C@H](O)C[C@]3(C)C(=CCC4[C@@]5(C)CC[C@H](O)C(C)(C)C5CC[C@]43C)[C@@H]2C1 (some centres not stated)	11µM*	?	?	?	?	21µM*
